According to PubChem BioAssay (NCI):
Compounds without any hit were thinned out: in the full panel of roughly 79,000, 15% have a hit. A number with no mark means an inactive call. Activity calls are given as the source filed them. No stated cut-off is given here; in the data, active means growth inhibition above about 70%; inactive means the rest.

Columns and labels:
[1] = NCI Yeast Anticancer Drug Screen. Data for the rad52 strain (AID 147);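 further: 0% = growth of vehicle-treated control cultures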; details: S. cerevisiae rad52 mutant growth inhibition, active compounds read high
Summary of the method: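 Growth of repair-deficient yeast cells was compared between compound-treated and vehicle-treated cultures to give percent inhibition.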

[2] = NCI Yeast Anticancer Drug Screen. Data for the wt1 strain (AID 149);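 further: 0% = growth of vehicle-treated wt1 cultures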; details: S. cerevisiae wt1 strain (SPY 50644) growth inhibition, active compounds read high
Summary of the method: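 Yeast wt1 strain exposed to compounds; growth inhibition measured relative to vehicle-treated controls.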

[3] = NCI Yeast Anticancer Drug Screen. Data for the rad50EPP+ strain (AID 151);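 further: 0% = growth of vehicle-treated control cultures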; details: S. cerevisiae rad50 mutant strain, active compounds read high
Summary of the method: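 Measured: growth inhibition of rad50EPP+ yeast. Reference: vehicle-treated controls. Screen uses strains with defined genetic alterations in DNA damage repair or cell cycle control.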

[4] = NCI Yeast Anticancer Drug Screen. Data for the mgt1 strain (AID 153); details: S. cerevisiae mgt1 mutant growth inhibition, active compounds read high
Summary of the method: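 Compounds were applied to mgt1 mutant yeast, and growth was then compared against vehicle-treated control cultures to give percent inhibition.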

[5] = NCI Yeast Anticancer Drug Screen. Data for the rad50 strain (AID 155);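 further: 0% = growth of vehicle-only cultures of the same strain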; details: S. cerevisiae rad50 strain growth inhibition, active compounds read high
Summary of the method: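 Yeast carrying a defined DNA repair defect were exposed to test compounds, and growth was compared with vehicle-treated controls to give percent inhibition.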

[6] = NCI Yeast Anticancer Drug Screen. Data for the mec2-1 strain (AID 157); details: S. cerevisiae mec2-1 strain, active compounds read high
Summary of the method: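 Compounds were applied to mec2-1 yeast cells. Their growth was then compared with that of vehicle-treated cultures to give growth inhibition.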

[7] = NCI Yeast Anticancer Drug Screen. Data for the rad14 strain (AID 159);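 further: 0% = growth of vehicle-treated control cultures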; details: S. cerevisiae rad14 strain growth inhibition, active compounds read high
Summary of the method: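 Yeast cells carrying a defined DNA-repair defect were exposed to compounds, and growth inhibition was calculated relative to vehicle-treated control cultures.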

[8] = NCI Yeast Anticancer Drug Screen. Data for the sgs1 mgt1 strain (AID 161);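 further: 0% = growth of cultures given vehicle only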; details: S. cerevisiae sgs1 mgt1 strain, active compounds read high
Summary of the method: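 Percent growth inhibition was derived by comparing compound-exposed mutant yeast with vehicle-exposed cultures. The strain carries alterations in DNA damage repair.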

[9] = NCI Yeast Anticancer Drug Screen. Data for the cln2 rad14 strain (AID 165);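 further: 0% = growth equal to vehicle treated cultures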; details: S. cerevisiae cln2 rad14 strain, active compounds read high
Summary of the method: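 Strain: cln2 rad14 yeast, altered in cell cycle control and DNA damage repair. Read-out: growth inhibition vs vehicle.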

[10] = NCI Yeast Anticancer Drug Screen. Data for the bub3 strain (AID 167); details: S. cerevisiae bub3 mutant strain, active compounds read high
Summary of the method: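 Compounds were applied to a genetically altered yeast strain carrying a cell-cycle control defect. Growth inhibition was scored against vehicle-treated controls.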

[11] = NCI Yeast Anticancer Drug Screen. Data for the wt2 strain (AID 169);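 further: 0% = growth of vehicle-treated yeast cultures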; details: S. cerevisiae wt2 strain growth inhibition, active compounds read high
Summary of the method: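 Growth of compound-treated yeast is measured and expressed as inhibition relative to vehicle-only controls.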

[12] = NCI Yeast Anticancer Drug Screen. Data for the sgs1 strain (AID 173);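 further: 0% = growth of vehicle-only control cultures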; details: S. cerevisiae sgs1 mutant, active compounds read high
Summary of the method: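 Strain with an altered DNA repair or cell cycle pathway exposed to compound. Growth then measured. Value = inhibition versus vehicle control.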

[13] = NCI Yeast Anticancer Drug Screen. Data for the mlh1 rad18 strain (AID 175); details: S. cerevisiae mlh1 rad18 strain growth inhibition, active compounds read high
Summary of the method: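 A repair-deficient yeast strain is exposed to test compound, and growth is scored relative to vehicle-treated controls.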

[14] = NCI Yeast Anticancer Drug Screen. Data for the rad18 strain (AID 177); details: S. cerevisiae rad18 mutant growth inhibition, active compounds read high
Summary of the method: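 DNA-repair-defective yeast; compound treatment; growth inhibition scored against vehicle.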

[15] = NCI Yeast Anticancer Drug Screen. Data for the CLN2oe strain (AID 163);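 further: 0% = growth of vehicle-only control cultures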; details: S. cerevisiae CLN2oe strain, active compounds read high
Summary of the method: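 Cells of an engineered yeast line with disturbed cell-cycle regulation are treated with compound. Inhibition of growth is then calculated relative to the vehicle-treated reference.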

[16] = NCI Yeast Anticancer Drug Screen. Data for the mlh1 strain (AID 171);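 further: 0% = growth of vehicle-treated control cultures of the same strain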; details: S. cerevisiae mlh1 strain growth inhibition, active compounds read high
Summary of the method: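 Test agents were incubated with yeast bearing a defined DNA damage repair or cell cycle control alteration; values are growth inhibition normalised to vehicle-treated cultures.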

[17] = at 5.0 µM (retest, dose inferred, filed as 0.5)
[18] = at 50.0 µM (retest, dose inferred, filed as 5.0)

With CC(=O)Oc1ccc2c(c1)Cc1cc(N=C3C=CC(=O)O3)ccc1-2 the growth inhibition ([1]; at 1.2 µM) was 14%, the growth inhibition ([1]; at 3.7 µM) was 41% and the growth inhibition ([1]; at 11.0 µM) was 98% (active). The growth inhibition ([1]; at 33.0 µM) was 98% (active), the growth inhibition ([1]; at 100.0 µM) was 94% (active) and the growth inhibition ([2]; at 1.2 µM) was 2%. For the same molecule, the growth inhibition ([2]; at 3.7 µM) was 24%, the growth inhibition ([2]; at 11.0 µM) was 96% (active) and the growth inhibition ([2]; at 33.0 µM) was 99% (active). The growth inhibition ([2]; at 100.0 µM) was 96% (active), the growth inhibition ([3]; at 1.2 µM) was 78% (active) and the growth inhibition ([3]; at 3.7 µM) was 96% (active). For the same molecule, the growth inhibition ([3]; at 11.0 µM) was 99% (active), the growth inhibition ([3]; at 33.0 µM) was 98% (active) and the growth inhibition ([3]; at 100.0 µM) was 93% (active). For the same molecule, the growth inhibition ([4]; at 1.2 µM) was 9%, the growth inhibition ([4]; at 3.7 µM) was 36% and the growth inhibition ([4]; at 11.0 µM) was 99% (active). For the same molecule, the growth inhibition ([4]; at 33.0 µM) was 99% (active), the growth inhibition ([4]; at 100.0 µM) was 96% (active) and the growth inhibition ([5]; at 1.2 µM) was 9%. The growth inhibition ([5]; at 3.7 µM) was 55%, the growth inhibition [5, 17] was 43% and the growth inhibition ([5]; at 11.0 µM) was 97% (active). The growth inhibition ([5]; at 33.0 µM) was 98% (active), the growth inhibition [5, 18] was 99% (active) and the growth inhibition ([5]; at 50.0 µM) was 99.5% (active). The growth inhibition ([5]; at 100.0 µM) was 92% (active), the growth inhibition ([6]; at 1.2 µM) was 15% and the growth inhibition ([6]; at 3.7 µM) was 37%. For the same molecule, the growth inhibition [6, 17] was 72% (active), the growth inhibition ([6]; at 11.0 µM) was 98% (active) and the growth inhibition ([6]; at 33.0 µM) was 99% (active). The growth inhibition [6, 18] was 99% (active), the growth inhibition ([6]; at 50.0 µM) was 99.4% (active) and the growth inhibition ([6]; at 100.0 µM) was 96% (active). The growth inhibition ([7]; at 1.2 µM) was 16%, the growth inhibition ([7]; at 3.7 µM) was 42% and the growth inhibition ([7]; at 11.0 µM) was 99% (active). The growth inhibition ([7]; at 33.0 µM) was 99% (active), the growth inhibition ([7]; at 100.0 µM) was 95% (active) and the growth inhibition [8, 17] was 64%. The growth inhibition [8, 18] was 99% (active), the growth inhibition ([8]; at 50.0 µM) was 99.6% (active) and the growth inhibition [9, 17] was 19%. The growth inhibition [9, 18] was 99% (active), the growth inhibition ([9]; at 50.0 µM) was 98.8% (active) and the growth inhibition ([10]; at 1.2 µM) was -8%. For the same molecule, the growth inhibition ([10]; at 3.7 µM) was 13%, the growth inhibition [10, 17] was 31% and the growth inhibition ([10]; at 11.0 µM) was 95% (active). For the same molecule, the growth inhibition ([10]; at 33.0 µM) was 98% (active), the growth inhibition [10, 18] was 98% (active) and the growth inhibition ([10]; at 50.0 µM) was 99.7% (active). For the same molecule, the growth inhibition ([10]; at 100.0 µM) was 95% (active), the growth inhibition ([11]; at 1.2 µM) was 3% and the growth inhibition ([11]; at 3.7 µM) was 36%. For the same molecule, the growth inhibition ([11]; at 11.0 µM) was 99% (active), the growth inhibition ([11]; at 33.0 µM) was 99% (active) and the growth inhibition ([11]; at 100.0 µM) was 96% (active). The growth inhibition ([12]; at 1.2 µM) was 17%, the growth inhibition ([12]; at 3.7 µM) was 56% and the growth inhibition ([12]; at 11.0 µM) was 99% (active). For the same molecule, the growth inhibition ([12]; at 33.0 µM) was 99% (active), the growth inhibition ([12]; at 100.0 µM) was 96% (active) and the growth inhibition [13, 17] was 62%. For the same molecule, the growth inhibition [13, 18] was 99% (active), the growth inhibition ([13]; at 50.0 µM) was 85% (active) and the growth inhibition ([14]; at 1.2 µM) was 15%. The growth inhibition ([14]; at 3.7 µM) was 50%, the growth inhibition ([14]; at 11.0 µM) was 97% (active) and the growth inhibition ([14]; at 33.0 µM) was 98% (active). The growth inhibition ([14]; at 100.0 µM) was 96% (active).

In the case of Cc1ccc(S(=O)(=O)NCCSS(=O)(=O)c2ccc(C)cc2)cc1, the growth inhibition ([1]; at 1.2 µM) is reported as 18%, the growth inhibition ([1]; at 3.7 µM) is reported as 31% and the growth inhibition ([1]; at 11.0 µM) is reported as 38%. For the same molecule, the growth inhibition ([1]; at 33.0 µM) was 98% (active), the growth inhibition ([1]; at 100.0 µM) was 95% (active) and the growth inhibition ([2]; at 1.2 µM) was 6%. The growth inhibition ([2]; at 3.7 µM) was 8%, the growth inhibition ([2]; at 11.0 µM) was 28% and the growth inhibition ([2]; at 33.0 µM) was 99% (active). The growth inhibition ([2]; at 100.0 µM) was 95% (active), the growth inhibition ([3]; at 1.2 µM) was -14% and the growth inhibition ([3]; at 3.7 µM) was 6%. The growth inhibition ([3]; at 11.0 µM) was 64%, the growth inhibition ([3]; at 33.0 µM) was 91% (active) and the growth inhibition ([3]; at 100.0 µM) was 96% (active). The growth inhibition ([4]; at 1.2 µM) was -13%, the growth inhibition ([4]; at 3.7 µM) was -8% and the growth inhibition ([4]; at 11.0 µM) was 3%. For the same molecule, the growth inhibition ([4]; at 33.0 µM) was 98% (active), the growth inhibition ([4]; at 100.0 µM) was 94% (active) and the growth inhibition ([5]; at 1.2 µM) was 9%. The growth inhibition ([5]; at 3.7 µM) was 6%, the growth inhibition [5, 17] was 36% and the growth inhibition ([5]; at 11.0 µM) was 17%. The growth inhibition ([5]; at 33.0 µM) was 98% (active), the growth inhibition [5, 18] was 95% (active) and the growth inhibition ([5]; at 50.0 µM) was 88.7% (active). For the same molecule, the growth inhibition ([5]; at 100.0 µM) was 93% (active), the growth inhibition ([6]; at 1.2 µM) was -2% and the growth inhibition ([6]; at 3.7 µM) was -13%. For the same molecule, the growth inhibition [6, 17] was -24%, the growth inhibition ([6]; at 11.0 µM) was 7% and the growth inhibition ([6]; at 33.0 µM) was 98% (active). The growth inhibition [6, 18] was 96% (active), the growth inhibition ([6]; at 50.0 µM) was 93% (active) and the growth inhibition ([6]; at 100.0 µM) was 96% (active). The growth inhibition [8, 17] was 7%, the growth inhibition [8, 18] was 95% (active) and the growth inhibition ([8]; at 50.0 µM) was 91% (active). It also gave a growth inhibition ([15]; at 1.2 µM) of -29%, a growth inhibition ([15]; at 3.7 µM) of -16% and a growth inhibition ([15]; at 11.0 µM) of -6%. For the same molecule, the growth inhibition ([15]; at 33.0 µM) was 96% (active), the growth inhibition ([15]; at 100.0 µM) was 93% (active) and the growth inhibition [9, 17] was 20%. For the same molecule, the growth inhibition [9, 18] was 96% (active), the growth inhibition ([9]; at 50.0 µM) was 87.2% (active) and the growth inhibition ([10]; at 1.2 µM) was -14%. It also gave a growth inhibition ([10]; at 3.7 µM) of -29%, a growth inhibition [10, 17] of 30% and a growth inhibition ([10]; at 11.0 µM) of -4%. For the same molecule, the growth inhibition ([10]; at 33.0 µM) was 98% (active), the growth inhibition [10, 18] was 97% (active) and the growth inhibition ([10]; at 50.0 µM) was 88.8% (active). The growth inhibition ([10]; at 100.0 µM) was 94% (active), the growth inhibition ([11]; at 1.2 µM) was -14% and the growth inhibition ([11]; at 3.7 µM) was -17%. The growth inhibition ([11]; at 11.0 µM) was -1%, the growth inhibition ([11]; at 33.0 µM) was 97% (active) and the growth inhibition ([11]; at 100.0 µM) was 94% (active). It also gave a growth inhibition ([16]; at 1.2 µM) of -27%, a growth inhibition ([16]; at 3.7 µM) of -34% and a growth inhibition ([16]; at 11.0 µM) of -14%. For the same molecule, the growth inhibition ([16]; at 33.0 µM) was 98% (active), the growth inhibition ([16]; at 100.0 µM) was 94% (active) and the growth inhibition ([12]; at 1.2 µM) was 20%. For the same molecule, the growth inhibition ([12]; at 3.7 µM) was 21%, the growth inhibition ([12]; at 11.0 µM) was 45% and the growth inhibition ([12]; at 33.0 µM) was 99% (active). The growth inhibition ([12]; at 100.0 µM) was 96% (active), the growth inhibition [13, 17] was 10% and the growth inhibition [13, 18] was 95% (active). The growth inhibition ([13]; at 50.0 µM) was 88.7% (active).
